Inconclusive results are not listed. Where a call stands in place of a potency, no number is given. The source made the active and inactive calls. Calls follow the shape of the dose curve; as a rule, active = well fitted activation curve with a large enough effect in the signal ratio in the repeat runs (not every such curve was filed as active); inconclusive = weak or mixed curves; inactive = flat fitted curve, though single readings scatter; the % refers to the signal ratio.
Test: qHTS assay to identify small molecule agonists of H2AX (AID 1224845)
Settings: CHO-K1 phospho-H2AX Ser139 HTRF, 3 h; series mostly up to 154 µM
Description: National Center for Advancing Translational Sciences [NCATS]
NIH Chemical Genomics Center [NCGC]
U.S. Environmental Protection Agency [EPA]
National Institutes of Environmental Health Sciences [NIEHS]
National Toxicology Program [NTP]
U.S. Food and Drug Administration [FDA]
HTRF phospho-H2AX (Ser139) assay (Cisbio Bioassays, US) enables the quantitative detection of the histone variant H2AX when phosphorylated on serine 139. When double-stranded DNA breaks, either by ionizing radiation or endogenous physiological processes, H2AX becomes phosphorylated at Ser139. This phospho-Ser139 serves as a sensitive biomarker for the detection of such breaks, localizing the site of DNA repair. So, HTRF phospho-H2AX Ser139 is a pertinent assay to study genome stability, the cell cycle, DNA repair, and it serves as a biomarker for cancer, and to understand aging. Wild type CHO-K1 cells were used to identify the inducers of Phospho-H2AX Ser 139 from the Tox21 10K compound collections.
Tox21 Assay Protocol Summary:
The CHO-K1 cells suspended in culture medium containing 10% FBS were dispensed at 1000 cells/ 3 ul/well in 1536-well white wall/solid bottom plates (Greiner Bio-One North America, NC) using a Multidrop Combi (Thermo Fisher Scientific Inc., Waltham, MA). After the assay plates were incubated at 37C overnight, 23 nl of compounds at 15 concentrations (from 5-48 columns) or positive control (from 1 to 4 columns) were transferred to the assay plates using a Pintool station (Wako, San Diego, CA) into each well resulting in a final DMSO concentration of 0.76%. After 3hr incubation at 37C, 1 uL/well Supplemented Lysis buffer (diluted 100 fold blocking reagent in lysis buffer) (HTRF Phospho-H2A.X (S139) Assay kit from Cisbio US Inc., Bedford, MA) was added using a Flying Reagent Dispenser (FRD) (Aurora Discovery, CA). After 10sec spin at 1000 rpm in a plate centrifuge, the assay plates were incubated at room temperature for 30 min. Then followed by the addition of 1 uL/well detection buffer (containing a mixture of two antibodies, one labeled with cryptate, Anti pH2AX (S139)-K and another labeled with d2, Anti H2AX-d2) using FRD. After incubation at room temperature for 24 hr, the time resolved fluorescence at excitation 320 nm and emissions at 665 nm and 620 nm was measured using an Envision plate reader (PerkinElmer, Waltham, MA).
Potency is read from the fitted curve at half-maximal effect.

Structure (SMILES) | Potency
CC1(C)[C@H](C(=O)O)N2C(=O)C[C@H]2S1(=O)=O | inactive
CC(C)Nc1cccnc1N1CCN(C(=O)c2cc3cc(NS(C)(=O)=O)ccc3[nH]2)CC1 | inactive
Cc1cscn1 | inactive
CCCCCCCCCCCCCCN(CCO)CCO | inactive
CCCCN(CCCC)C(C(N)=O)c1ccc(OC)cc1 (stereo not given) | inactive
C[C@@H](CN(C)C)CN1c2ccccc2Sc2ccccc21 | inactive
CCn1cc(C(=O)O)c(=O)c2cc(F)c(N3CCNCC3)cc21 | inactive
O=Cc1c2ccccc2c(Cl)c2ccccc12 | inactive
Cc1ccccc1N=C(N)Nc1ccccc1C | inactive
C[C@@H]1CN(CCCn2c3ccccc3c3ccccc32)C[C@H](C)N1 | inactive
O=C(Cn1ccnc1[N+](=O)[O-])NCCO | inactive
CCCCC(CC)CN (stereo not given) | inactive
O=C(O)CCc1nc(-c2ccccc2)c(-c2ccccc2)o1 | inactive
Cc1cc2c(OCC(CNC(C)(C)C)OC(=O)c3ccccc3)cccc2[nH]1 (stereo not given) | inactive
CC1=C(CC=O)C(C)(C)CCC1 | inactive
COc1cc(Nc2c(C#N)cnc3cc(OCCCN4CCN(C)CC4)c(OC)cc23)c(Cl)cc1Cl | 7.8 µM (active)
C/C=C\C/C=C/CCCCCCCCOC(C)=O | inactive
C=C1C[C@@]23CC[C@H]4[C@@](C)(CCC[C@@]4(C)C(=O)O[C@@H]4O[C@H](CO)[C@@H](O)[C@H](O)[C@H]4O)[C@@H]2CC[C@]1(O[C@@H]1O[C@H](CO)[C@@H](O)[C@H](O[C@@H]2O[C@H](CO)[C@@H](O)[C@H](O)[C@H]2O)[C@H]1O[C@@H]1O[C@H](CO)[C@@H](O)[C@H](O)[C@H]1O)C3 | inactive
CC(=O)OCC[N+](C)(C)C | inactive
C[C@@]12CCC[C@H]1[C@@H]1CC[C@H]3C[C@@H](O)CC[C@]3(C)[C@H]1CC2 | inactive

Structure (SMILES) | Potency
CC(C)(C)C(=O)C(=O)O | inactive
CCCCCCCCOc1ccc(C(=O)O)cc1 | inactive
O=C1c2ccccc2C(=O)N1CCc1noc(-c2ccc(CN3CCCCCC3)s2)n1 | inactive
CCOC(=O)C1=C(C)NC(C)=C(C(=O)OC)C1c1cccc(Cl)c1Cl (stereo not given) | inactive
Cc1cc(C)c(N)cc1C | inactive
O=C1NCCN1CCO | inactive
CCOC(C)=O | inactive
CCOc1ccc(Cc2nccc3cc(OCC)c(OCC)cc23)cc1OCC | inactive
CCN(CC)CCNC(=O)COc1ccc(OC)cc1 | inactive
NC(=O)c1ccncc1 | inactive
COc1ccccc1NC(=O)c1cc2ccccc2cc1O | inactive
CCCCCCCCCI | inactive
CC(C)(O)c1ccc(CNC(=O)c2cccnc2Oc2ccc3nonc3c2)cc1 | inactive
N#CCCN(CCO)CCO | inactive
CC(C)=CC(=O)C=C(C)C | inactive
CC1=Nc2ccc3ccccc3c2C1(C)C | inactive
CC(C)(C)CC(=O)OCC(=O)[C@@]1(O)CC[C@H]2[C@@H]3CCC4=CC(=O)C=C[C@]4(C)[C@H]3[C@@H](O)C[C@@]21C | inactive
CC1CC(OC(=O)C(O)c2ccccc2)CC(C)(C)N1C (stereo not given) | inactive
CCCCOc1ccc(OCCCN2CCOCC2)cc1 | inactive
CNC(=O)c1cnn(-c2nc(N)c3ncn([C@@H]4O[C@H](CO)[C@@H](O)[C@H]4O)c3n2)c1 | inactive
